# Data reported in publication PMC5540273 (PLoS ONE, 2017).
# What was measured:
# MINK = tested on: T1, MINK
# T1 construct: gene MINK1
# MST1 = tested on: T2, MST1
# T2 construct: gene STK4
# 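Note: kd values determined as follow-up on hits from a single-replicate KINOMEscan panel screen.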
smiles,measurement,setting,value
O=c1cc(N2CCOCC2)nc2n(Cc3cccc(Cl)c3Cl)c3ccccc3n12 [GSK2299009],Kd,MELK,> 10000 nM
NS(=O)(=O)c1cccc(N/C=C2\C(=O)Nc3ccc(S(=O)(=O)Cc4c(Cl)cccc4Cl)cc32)c1 [GSK398099],Kd,MINK,790 nM
CNC(=O)c1ccc(C)c(-n2c(C)cc(OCc3ccc(F)cc3F)c(Br)c2=O)c1,Kd,MKNK2,> 10000 nM
CC(C)c1cc(-c2ccc3c(N)n[nH]c3c2)nc(N)n1 [GSK2250882],Kd,MKNK2,160 nM
COc1cccc(C2=C(Nc3cc(Cl)c(O)c(Cl)c3)C(=O)NC2=O)c1 [SB-390767],Kd,MST1,1800 nM
same,Kd,NEK2,> 10000 nM
same,Kd,PAK3,> 10000 nM
Nc1nccc(-c2c(-c3ccc(F)cc3)ncn2C2CCN(Cc3ccccc3)CC2)n1 [SB-219980],Kd,NLK,140 nM
